Results: PubChem BioAssay (NCI)
The panel holds about 79,000 compounds, 15% with a hit somewhere; the sample as a whole holds those more often. Rule as the data show it: active = growth inhibition above about 70%; inactive = the rest.

Assays:
[1] = NCI Yeast Anticancer Drug Screen. Data for the rad50 strain (AID 155);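 also: 0% = growth of vehicle-only cultures of the same strain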; details: S. cerevisiae rad50 strain growth inhibition; at 50.0 µM; hits give high values
Method in brief: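 Relative growth inhibition (compound vs vehicle) was measured in yeast with a defined repair-gene alteration.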

[2] = NCI Yeast Anticancer Drug Screen. Data for the mec2-1 strain (AID 157); details: S. cerevisiae mec2-1 strain, at 50.0 µM, hits give high values
Method in brief: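 Vehicle-treated cultures served as reference for growth inhibition of compound-exposed mec2-1 yeast.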

[3] = NCI Yeast Anticancer Drug Screen. Data for the sgs1 mgt1 strain (AID 161);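 also: 0% = growth of cultures given vehicle only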; details: S. cerevisiae sgs1 mgt1 strain, at 50.0 µM, hits give high values
Method in brief: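 Mutant yeast exposed to compound; growth scored against vehicle-only wells.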

[4] = NCI Yeast Anticancer Drug Screen. Data for the cln2 rad14 strain (AID 165);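 also: 0% = growth equal to vehicle treated cultures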; details: S. cerevisiae cln2 rad14 strain, at 50.0 µM, hits give high values
Method in brief: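 Each compound was tested on cln2 rad14 yeast. Inhibition of growth was calculated against vehicle-exposed controls.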

[5] = NCI Yeast Anticancer Drug Screen. Data for the bub3 strain (AID 167); details: S. cerevisiae bub3 mutant strain, at 50.0 µM, hits give high values
Method in brief: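 Screening used yeast with an engineered genetic alteration affecting cell cycle control. Compound-exposed cultures were compared with vehicle cultures, and reduced growth was taken as inhibition.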

[6] = NCI Yeast Anticancer Drug Screen. Data for the mlh1 rad18 strain (AID 175); details: S. cerevisiae mlh1 rad18 strain growth inhibition; at 50.0 µM; hits give high values
Method in brief: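 Vehicle-treated cultures served as the reference for growth inhibition in a yeast strain carrying DNA damage repair alterations exposed to each compound.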

Measured: growth inhibition

CC(C)Nc1nc(N)nc(N)n1
inactive: [1] -11.1% | [2] -17.6% | [3] 2% | [4] -20.1% | [5] -17.6% | [6] -5.2%

COc1nc(NC2OC(COC(C)=O)C(OC(C)=O)C(OC(C)=O)C2OC(C)=O)c(-c2csc(N)n2)c(=O)n1C (configuration not stated)
inactive: [1] -6.6% | [2] -26.2% | [3] -18.8% | [4] 4.35% | [5] -11.3% | [6] -4.55%

O=C(O)C1(O)CC(O)C(O)C(O)C1 (configuration not stated)
inactive: [1] 5.25% | [2] -7.05% | [3] -0.25% | [4] -13.8% | [5] 8.55% | [6] -0.8%

CN(C)CCN1N=Nc2cccc3cccc1c23
inactive: [1] 43.3% | [2] 18.2% | [3] 10.9% | [4] 19.2% | [5] 30.6% | [6] 39.4%

CC(=O)NNC(=O)c1ccc(Br)cc1
inactive: [1] 1.3% | [2] -16.4% | [3] 0.5% | [4] -3.2% | [5] 21.6% | [6] -1.05%

Cc1c(Cc2c(C)n(C)n(-c3ccccc3)c2=O)c(=O)n(-c2ccccc2)n1C
inactive: [1] 9.55% | [2] -1.7% | [3] -0.25% | [4] 13.4% | [5] 9.9% | [6] 9.5%

O=C(O)CSc1c(Cl)c(=O)oc2ccc(Cl)cc12
inactive: [1] 30.3% | [2] -6.6% | [3] 20.2% | [4] -2% | [5] 17% | [6] 43.9%

CCSCCCCSCC
inactive: [1] -2.85% | [2] -34.4% | [3] -15.7% | [4] 3.35% | [5] 6.3% | [6] -2.2%

CCCCOCC(=O)NC1CCCCC1
inactive: [1] 29.9% | [2] -30.4% | [3] -39.4% | [4] -10.2% | [5] -24.1% | [6] 33.6%

O=C1OC(c2ccccc2)=CC1(Cc1ccccc1)Cc1ccccc1
inactive: [1] 0.2% | [2] -25.4% | [3] 4.35% | [4] -35.2% | [5] 2.6% | [6] -5.15%

O=C1COCCO1
inactive: [1] 2.45% | [2] -8.55% | [3] 6.45% | [4] -14% | [5] -6.55% | [6] -19.5%

CC(C)(C)N=C1CC(C)(C)c2ccccc2C(=Nc2ccccc2)S1
inactive: [1] 23.2% | [2] 9.55% | [3] 24.8% | [4] 24.1% | [5] 8.3% | [6] 15.3%

Cc1ccc2c(ccc3nnc(C)n32)c1
inactive: [1] 9.15% | [2] 4.05% | [3] 4.65% | [4] -2.95% | [5] 2.75% | [6] 10.8%

COC1=C(C(=O)c2ccc(OC)c(OC)c2)COC1=O
inactive: [1] -8.4% | [2] -13.3% | [3] -4.5% | [4] -4.4% | [5] 31.4% | [6] 7.15%

COc1cccc2c(NCCCCCO[N+](=O)[O-])cc[n+](C)c12
inactive: [1] 25.7% | [2] -24.4% | [3] 9.85% | [4] 8.7% | [5] 16.6% | [6] 29.1%

COc1cc(/C=C(\OC(C)=O)c2ccc3c(c2)OCO3)cc(OC)c1OC
inactive: [1] -5% | [2] -0.95% | [3] 33.2% | [4] 13.6% | [5] 44% | [6] -19.1%

NNc1nc2ccc([N+](=O)[O-])cc2s1
inactive: [1] 13.7% | [2] -8.55% | [3] -1% | [4] -22% | [5] -9.75% | [6] 22.2%

Brc1cccc(-c2nnc(-c3cccc4ccccc34)o2)c1
inactive: [1] 1% | [2] -11.2% | [3] 0.5% | [4] -39.2% | [5] 6.7% | [6] -8.55%

CCC1=NO[C@@H](C(=O)OCc2ccccc2)[C@H]1C
inactive: [1] -12.2% | [2] 5.25% | [3] -7.2% | [4] -29.2% | [5] 9.15% | [6] -21.4%

CCCN1C(=O)c2cc(=O)[nH]c(O)c2C1C (configuration not stated)
inactive: [1] -14.2% | [2] -10.9% | [3] -8.75% | [4] 9% | [5] -13.3% | [6] 0.4%

CCOC(=O)CC1(C)SCCN1C(N)=O (configuration not stated)
inactive: [1] 2.25% | [2] 4.35% | [3] -5.85% | [4] -26.3% | [5] 4% | [6] -10.2%

CC(C)OC(=O)CO
inactive: [1] 29.6% | [2] 3.55% | [3] 14.2% | [4] 12.2% | [5] 10.5% | [6] 13.2%

N=C(N)SCC(O)c1ccccc1 (configuration not stated)
inactive: [1] 6.35% | [2] -11.4% | [3] -13.6% | [4] -42.4% | [5] -3.1% | [6] -19.5%

CCN(CC)C(=O)COc1ccc(Cl)c(C)c1
inactive: [1] 9.5% | [2] 3.45% | [3] 6.4% | [4] 27.6% | [5] 33.6% | [6] 19.4%

CC1(C)C(=O)CC[C@]2(C)[C@H]3C(=O)C=C4[C@H]5C[C@@](C)(C(=O)O)CC[C@]5(C)CC[C@@]4(C)[C@]3(C)CC[C@@H]12
inactive: [1] -4.8% | [2] -5.95% | [3] -3.85% | [4] -16.1% | [5] 0.15% | [6] -0.95%

CO[C@H]1C[C@H]2[C@@H]3CCC4=CC(=O)C=C[C@]4(C)[C@@]3(F)[C@@H](O)C[C@]2(C)[C@@]1(O)C(=O)COC(C)=O
inactive: [1] 6.55% | [2] -0.35% | [3] 22.8% | [4] 33.2% | [5] 1.05% | [6] -6.55%

COc1c2occc2c(OC)c2c(=O)c(S(=O)(=O)NC(=O)Nc3ccc(Cl)cc3)coc12
inactive: [1] 5.7% | [2] -11.8% | [3] 3.65% | [4] -55.8% | [5] -20.3% | [6] 2.4%

O=[N+]([O-])c1ccc(N/N=C/c2ccc(CO)cc2)c([N+](=O)[O-])c1
inactive: [1] 4% | [2] -5.65% | [3] 18.1% | [4] -13.9% | [5] 6.1% | [6] 17.2%

COC(=O)C12CC3CC(CC(C(=O)O)(C3)C1)C2
inactive: [1] -10.2% | [2] -7.95% | [3] -4.8% | [4] -3.2% | [5] -1.65% | [6] -14.8%

CC1C2CC(CC2(C)O)C1(C)C (configuration not stated)
inactive: [1] 8.45% | [2] -3.1% | [3] 3.35% | [4] 9.05% | [5] -3.3% | [6] -7.35%

CCOC(=O)c1nc2c([nH]1)c(=O)n(C)c(=O)n2C
inactive: [1] 28.8% | [2] 10.7% | [3] 2.3% | [4] 30.1% | [5] 9.8% | [6] 1.4%

Oc1ccc(CN=Cc2ccccc2)cc1
inactive: [1] 0.05% | [2] 3.3% | [3] -7.05% | [4] -14.9% | [5] -15.6% | [6] -10.1%

COC(=O)c1cn[nH]c1CC(N)=O
inactive: [1] 35.9% | [2] 11.5% | [3] 25.1% | [4] -17.1% | [5] 12.3% | [6] 19.9%

O=C1CCC2(c3ccc(Cl)cc3)SCCN12 (configuration not stated)
inactive: [1] 5.8% | [2] -20.5% | [3] -6.85% | [4] 2.75% | [5] 31.8% | [6] -0.15%

O=C1C=CSc2ccccc2N1
inactive: [1] -2.4% | [2] 2.5% | [3] -2.15% | [4] 4.4% | [5] 2.45% | [6] 4.5%

COc1ccc(NC(=O)C(=O)C2NC(=S)NC2=O)c(OC)c1 (configuration not stated)
inactive: [1] 34.4% | [2] 16.5% | [3] 11.6% | [4] 15.3% | [5] 3% | [6] 3.2%

COC(=O)C(C)CC(=O)c1ccc2ccc3cccc4ccc1c2c34 (configuration not stated)
inactive: [1] -16.9% | [2] -18.4% | [3] -2.05% | [4] -35.4% | [5] 19.4% | [6] -4.2%

O=c1[nH]c2nc(Cl)nc(Cl)c2[nH]1
inactive: [1] 28.4% | [2] 5.55% | [3] 11.4% | [4] 12.1% | [5] 8.3% | [6] 45%

CCCCCCCCCCCCCCCCCC(=O)OCCCC
inactive: [1] 6.35% | [2] -9.9% | [3] -20.1% | [4] -20.4% | [5] 0.2% | [6] -22%

CC1=CCCCC1
inactive: [1] 3.85% | [2] 2.8% | [3] -1.35% | [4] -5.1% | [5] 8.65% | [6] -7.25%

[N-]=[N+]=Nc1ccccc1C(=O)NCCNC(=O)c1ccccc1N=[N+]=[N-]
inactive: [1] -7.4% | [2] -31.9% | [3] 2.25% | [4] 6.85% | [5] 2.6% | [6] 6.75%

CC(=Nc1cc(Cl)cc(Cl)c1)c1ccncc1
inactive: [1] -25.1% | [2] -21.2% | [3] -31.4% | [4] -5.05% | [5] 16.4% | [6] -49.8%
